Source: PubChem BioAssay
Only a selection was taken, and hits are over-represented in it overall.
CD40 NFkB inh: CD40 pathway inhibition in BL2 cells; BL2 NF-kB luciferase reporter, CD40L-induced, 4 h; inhibition, % at 10 µM; 83,000 compounds, 0.94% hits;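 active = mean inhibition of at least 50% with a set share of replicates also reaching that level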
Each line names hits and unclear results; the compound was inactive in the other large screens; [ ] = dose if it differs, or a comment.

CCN(CC)C(=O)c1ccc(NC(=O)c2ccc(N3CCCC3=O)cc2)cc1	none
O=C(Cc1ccccn1)N1CCCCN2[C@H](CO)[C@H](c3ccc(-c4ccccc4F)cc3)[C@H]2C1	none
CCCN1[C@@H]2Cn3c(ccc(-c4cccc(OC)c4)c3=O)[C@H]1[C@@H](C(=O)OC)[C@@H]2CO	none
COc1ccc(OC(=O)N(C)C[C@H]2OCc3ccccc3-c3c(n(C)c4ccccc34)C(=O)N([C@@H](C)CO)C[C@H]2C)cc1	none
Cn1ncnc2c(=O)n(C)c(=O)nc1-2	CD40 NFkB inh 86.0
FC(F)(F)CN1C[C@@H]2C(c3ccc(Br)cc3)[C@H](C1)N2CC1CC1 (some centres undefined)	none
C=C(C)[C@@H]1CCC(C)=C[C@H]1c1c(OC)cc(C)cc1OC	none
CC1OC(OC2CC(O)C3(CO)C4C(O)CC5(C)C(C6=CC(=O)OC6)CCC5(O)C4CCC3(O)C2)C(O)C(O)C1O (centres undefined)	CD40 NFkB inh 73[25 µM]
CC1=C(O)C(=O)C=C2C1=CC=C1C2(C)CCC2(C)C3CC(C)(C(=O)O)CCC3(C)CCC12C (centres undefined)	CD40 NFkB inh 109.7
COc1ccc(OC(=O)N(C)C[C@H]2OCc3ccccc3-c3c(n(C)c4ccccc34)C(=O)N([C@@H](C)CO)C[C@@H]2C)cc1	none
FC(F)(F)CN1C[C@@H]2C(c3ccccc3)[C@H](C1)N2CC1CC1 (some centres undefined)	none
C[C@H]1CN([C@@H](C)CO)C(=O)c2c(c3ccccc3n2C)-c2ccccc2CO[C@@H]1CN(C)C(=O)Oc1ccccc1	none
CC(C)NC(=O)N1CC2C(c3ccccc3)C(C1)N2C (centres undefined)	none
COc1cc(C2c3cc4c(cc3CC3COC(=O)C32)OCO4)cc(OC)c1O (centres undefined)	none
COc1cccc(-c2ccc3n(c2=O)C[C@H]2[C@H](CO)[C@@H](C(=O)O)[C@@H]3N2Cc2ccccc2F)c1	none
CCN(CC)CCOC1CCC2(C)C(=CCC3C4CCC(=O)C4(C)CCC32)C1 (centres undefined)	none
COP(=S)(OC)SCN1C(=O)c2ccccc2C1=O	CD40 NFkB inh 32.1
NC(N)=N/N=C/c1cn(-c2ccccc2)nc1-c1cccs1	CD40 NFkB inh 87
O=C1NC(=O)c2c1c1c3ccccc3[nH]c1c1[nH]c3ccccc3c21	CD40 NFkB inh 69[25 µM]
CC(=O)N1C[C@@H]2C(c3ccccc3)[C@H](C1)N2C (some centres undefined)	none
CC12CCC3C(CCC4(O)CC(O)CCC34C=O)C1(O)CCC2C1=CC(=O)OC1 (centres undefined)	CD40 NFkB inh 75.0
Cc1ccc(OC(=O)N(C)C[C@@H]2OCc3ccccc3-c3c(n(C)c4ccccc34)C(=O)N([C@H](C)CO)C[C@@H]2C)cc1	none
O=C(O)[C@H]1[C@H](CO)[C@H]2Cn3c(ccc(C4=CCCCC4)c3=O)[C@@H]1N2C(=O)Cc1ccccn1	none
CC(C)NC(=O)N1C[C@@H]2N[C@H](C1)C2c1ccccc1 (some centres undefined)	none
N#CC(C#N)=NNc1cccc(Cl)c1	CD40 NFkB inh 75.2[25 µM]
CC=Cc1ccc2n(c1=O)C[C@H]1[C@H](CO)[C@@H](C(=O)N(C)C)[C@@H]2N1C (mixture of isomers)	none
O=C1NC2C(=CC(O)C(O)C2O)c2cc3c(c(O)c21)OCO3 (centres undefined)	CD40 NFkB inh 107.5
C=CCN1[C@@H]2CN(C(=O)NC(C)C)C[C@H]1C2c1ccc(Br)cc1 (some centres undefined)	none
OC[C@@H]1Nc2ccc(C#Cc3cccnc3)cc2[C@@H]2NCC[C@H]12	none
O=C(Nc1cccc(Cl)c1)OC1CN2CCC1CC2 (centres undefined)	none
CC1=NNC(=O)C1Br (centres undefined)	CD40 NFkB inh 52
O=C(Cc1ccccn1)N1CCCCN2[C@@H](CO)[C@H](c3ccc(-c4ccccc4F)cc3)[C@@H]2C1	none
N#Cc1ccc(-c2ccc([C@H]3[C@H](CO)N4CCCCN(C(=O)Cc5ccccc5)C[C@@H]34)cc2)cc1	none
CC=Cc1ccc2n(c1=O)C[C@@H]1[C@@H](CO)[C@H](C(=O)OC)[C@H]2N1S(=O)(=O)c1ccccc1C (mixture of isomers)	none
CC(=O)N1C[C@@H]2C(c3ccccc3)[C@H](C1)N2CC1CC1 (some centres undefined)	none
CN(C)CC#Cc1ccc([C@@H]2[C@@H](CO)N3CCCCN(C(=O)Cc4ccccn4)C[C@H]23)cc1	none
COC(=O)[C@H]1[C@H](CO)[C@H]2Cn3c(ccc(C4=CCCCC4)c3=O)[C@@H]1N2CCc1ccccc1	none
CC1CC(C)CC(C)C(O)C(C#N)=CC=CCC(C2CCCC2C(=O)O)OC(=O)CC(O)C(C)C1 (centres undefined)	CD40 NFkB inh 94.1
CN(C(=O)Cc1ccccc1)C(CN1CCCC1)c1ccccc1 (centres undefined)	none
Clc1ccc(C2=CCCC3CCC2N3)cn1 (centres undefined)	none
CCC(=O)N1[C@@H]2c3ccc(C4=CCCC4)c(=O)n3C[C@H]1[C@H](CO)[C@H]2C(=O)OC	none
CC1=CC2OC3CC4OC(=O)C=CC=CC(=O)OCCC(C)C(O)C(=O)OCC2(CC1O)C4(C)C31CO1 (centres undefined)	CD40 NFkB inh 103
FC(F)(F)CN1C[C@@H]2N[C@H](C1)C2c1ccc(Br)cc1 (some centres undefined)	none
COC(=O)[C@@H]1[C@@H](CO)[C@@H]2Cn3c(ccc(-c4cccc(F)c4)c3=O)[C@H]1N2C(=O)CC1CC1	none
CC=Cc1ccc2n(c1=O)C[C@@H]1[C@@H](CO)[C@H](C(=O)OC)[C@H]2N1C(=O)CC1CC1 (mixture of isomers)	none
C/C=C/c1ccc(C2[C@@H]3CN(C(=O)C4CCC4)C[C@H]2N3)cc1 (some centres undefined)	none
O=C(O)[C@@H]1[C@@H](CO)[C@@H]2Cn3c(ccc(-c4cccnc4)c3=O)[C@H]1N2C(=O)Nc1cc(F)ccc1F	none
CCN1CC2(COC(=O)c3ccccc3N3C(=O)CC(C)C3=O)CCC(OC)C34C5CC6C(OC)CC(O)(C5C6OC)C(O)(C(OC)C23)C14 (centres undefined)	none
COC(=O)[C@@H]1[C@@H](CO)[C@@H]2Cn3c(ccc(-c4cccc(C(=O)N(C)C)c4)c3=O)[C@H]1N2CC1CC1	none
COC(=O)[C@H]1[C@H](CO)[C@H]2Cn3c(ccc(-c4cncnc4)c3=O)[C@@H]1N2S(=O)(=O)c1ccccc1C	none
CC(=O)N1C[C@@H]2N[C@H](C1)C2c1ccc(Br)cc1 (some centres undefined)	none
O=[N+]([O-])c1ccc(N2CC2)c([N+](=O)[O-])c1	none
CN1[C@@H]2CN(CC3CC3)C[C@H]1C2c1ccc(Br)cc1 (some centres undefined)	none
C[C@]12CC[C@@H](O)C[C@@H]1CC[C@@H]1[C@@H]2CC[C@]2(C)[C@@H](C(=O)CO)CC[C@@H]12	none
C/C=C/c1ccc(C2[C@@H]3CN(Cc4cccnc4)C[C@H]2N3)cc1 (some centres undefined)	none
COc1ccc(OC(=O)N(C)C[C@H]2OCc3ccccc3-c3c(n(C)c4ccccc34)C(=O)N([C@H](C)CO)C[C@@H]2C)cc1	none
